# Screens from PubChem.
# Only some compounds are listed: those with a hit (about 3.4% of all), similar ones and a draw of the others.
# ANO1 activ: activators or potentiators of mouse TMEM16A chloride channel. 340,000 compounds, 0.3% hits. B-score at 10 µM. HEK293 TMEM16A/YFP-H148Q/I152L, iodide quench fluorescence; stronger effect = lower value. Q8BHY3;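 active means fluorescence-ratio B-score plate-corrected deviation score at least 3 library SD below zero, with starting fluorescence score within 5 deviations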;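 further: channel opened by trigger with iodide after compound preincubation; score built on the fluorescence ratio of max minus min over baseline; more negative score means more quench and so TMEM16A activation or potentiation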
# MEKK2 WT-MEK5: raises or lowers MEK5 binding to wildtype human MEKK2 PB1 domain; AID 1531; Q9Y2U5; bead flow cytometry, Alexa488-MEK5 binding to MEKK2 WT; actives lie on both sides; 290,000 compounds, 1.1% hits; binding response (% of control), % at 10 µM; in the data active means binding response below about 67% or above about 130%
# NTR1 ag: activates human neurotensin receptor 1 | NTR1-U2OS beta-arrestin-GFP spot imaging, agonist mode | activation, % at 20 µM | 330,000 compounds, 0.17% hits | AID 493036;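 active means activation at or above 40% of the spot to cytoplasm intensity ratio, with at least 20 cells analyzed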;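 further: 0% = DMSO without peptide and 100% = 100 nM NTR1 peptide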
# Target sequence (P30989 whole entry, looked up): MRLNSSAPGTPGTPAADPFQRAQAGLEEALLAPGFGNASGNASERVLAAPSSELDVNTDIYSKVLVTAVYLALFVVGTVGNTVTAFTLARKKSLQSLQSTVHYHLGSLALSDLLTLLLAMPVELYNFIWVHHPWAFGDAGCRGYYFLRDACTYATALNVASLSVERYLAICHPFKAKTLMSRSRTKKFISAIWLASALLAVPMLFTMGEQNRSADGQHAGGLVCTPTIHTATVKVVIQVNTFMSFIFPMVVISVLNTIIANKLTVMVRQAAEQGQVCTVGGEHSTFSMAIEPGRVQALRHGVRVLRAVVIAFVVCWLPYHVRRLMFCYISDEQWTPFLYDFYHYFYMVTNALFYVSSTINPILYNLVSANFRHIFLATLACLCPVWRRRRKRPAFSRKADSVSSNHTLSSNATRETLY
# MEKK2 mut-MEK5: signal of MEK5 binding to mutant human MEKK2 PB1 domain | bead flow cytometry, Alexa488-MEK5 binding to MEKK2 mutant | percent response, % at 10 µM | 290,000 compounds, 0.35% hits; in the data active means percent response above about 24%, passing the limit was not always enough
# TMEM16A inh: blocks the mouse calcium-activated chloride channel TMEM16A; normalized B-score (activity score, 25-100; higher = stronger inhibition) at 10 µM; Q8BHY3; HEK293 TMEM16A/YFP iodide influx fluorescence, ionomycin; 310,000 compounds, 1.2% hits; AID 588511;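 active means ratio plate-corrected score three or more library SD toward inhibition, starting fluorescence score within five deviations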;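 further: score derived from kinetic fluorescence span divided by baseline fluorescence per well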
# MEKK3 PB1 HTS: raises or lowers MEK5 binding to the human MEKK3 PB1 domain; Q99759; bead-based flow cytometry, Alexa488-MEK5 binding to MEKK3; actives lie on both sides; 0 = blocked by unlabeled MEK5, 100 = vehicle; binding response (% of control), % at 10 µM; 290,000 compounds, 1.4% hits; AID 1529;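 active means binding response more than 3 SD above or below the average of its plate-row segment, actives on both sides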;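 further: Alexa488 bead fluorescence after subtracting the streptavidin-only scavenger bead signal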
# * hit, by the source's call; i = inactive; / = no result given.
SMILES,ANO1 activ,MEKK2 WT-MEK5,NTR1 ag,MEKK2 mut-MEK5,TMEM16A inh,MEKK3 PB1 HTS
COCCn1c(C)cc(C(=O)CSc2ccc3ccccc3n2)c1C,i,95,0,-3,25*,98
CS(=O)(=O)N1CCc2cc(C(=O)N3CCN(c4ccccc4F)CC3)ccc21,i,103,1,1,i,104
Cc1c(C)n(C)c2ccc(C(=O)NCCCN(C)C3CCCCC3)cc12,i,145*,1,12,i,101
O=C(CCCOc1ccc(Cl)cc1Cl)N1CCCc2ccccc21,i,99,14,6,100*,105
NS(=O)(=O)c1ccc(CCNC(=O)CN2CCN(S(=O)(=O)c3ccccc3F)CC2)cc1,/,/,1,/,/,/
Cc1ccc(-c2nnc(COC(=O)c3cccs3)o2)cc1,i,104,0,4,i,102
Cc1nn(-c2ccccc2)nc1CNC(=O)c1ncoc1-c1ccccc1,-5.6*,97,1,-8,i,97
N#CC1=C(SCC(=O)NC23CC4CC(CC(C4)C2)C3)NC(=O)C(C#N)C12CCCCC2 (centres undefined),i,94,6,0,100*,99
CSc1ccc(C(=O)C2CCCN(C(=O)CCn3cncn3)C2)cc1 (centres undefined),i,96,0,-2,i,99
CCCN1C/C(=C/c2ccc3c(c2)OCO3)C(=O)/C(=C/c2ccc3c(c2)OCO3)C1,i,109,4,1,i,136*
CC1(C(=O)CSc2nc3ccccc3s2)CCC(=O)O1 (centres undefined),i,100,-1,1,100*,100
Cc1ccc(S(=O)(=O)N(CC(=O)N2CCOCC2)c2ccccc2F)cc1,i,98,-1,-1,i,99
Cc1onc(-c2ccccc2)c1C(=O)NC(=S)NNC(=O)c1ccccc1O,i,106,10,1,100*,126
CCN(CC)c1ccc(/C=N/N=C(N)N)c(O)c1,i,/,4,113*,i,93
CN(CC1CCCN(CCc2cccc(C(F)(F)F)c2)C1)C(=O)c1cc2ccccc2o1 (centres undefined),i,131,5,24*,/,103
C=CCc1cc(C(=O)N2CCCCC2)ccc1O,i,101,2,-1,i,101
O=[N+]([O-])c1cc(S(=O)(=O)N2CCCCCC2)ccc1F,-6.6*,83,/,3,i,96
O=C(CSc1nc2ccccc2[nH]1)N/N=C/c1ccco1,i,104,-1,0,i,103
COC(=O)c1ccc(CSc2nc(-c3ccccc3)cs2)o1,i,86,0,-5,25*,86
CCCN1C=CC(=CC=C(C#N)C#N)C=C1,-6.5*,102,-1,0,i,105
O=C(NCc1ccccc1)C1CC(=O)N(c2ccc(OCC(=O)N3CCOCC3)cc2)C1 (centres undefined),i,101,4,1,i,102
CN(C)CCC(O)c1ccccc1 (centres undefined),i,-4.0*,0,2,i,93
CCCCCCCCCS(=O)(=O)N/N=C/c1cccc([N+](=O)[O-])c1,i,95,2,-4,100*,86
CN(Cc1ccccc1)C(=O)c1cccc(NC(=O)C2CCCN(C(=O)OC(C)(C)C)C2)c1 (centres undefined),i,/,1,/,/,/
O=S(=O)(c1ccc(F)cc1)N1CCN(Cc2nnc(-c3ccccc3)o2)CC1,i,/,3,/,/,/
SMILES,ANO1 activ,MEKK2 WT-MEK5,NTR1 ag,MEKK2 mut-MEK5,TMEM16A inh,MEKK3 PB1 HTS
Cc1ccc(SC/C(O)=C(\C#N)c2nc3ccccc3s2)cc1,i,98,2,-1,25*,94
CCc1ccc(CN(C)C(=O)CCc2nc3ccccc3n(-c3ccc(OC)cc3)c2=O)cc1,i,71,14,-17,100*,82
COc1ccc2[nH]c(=O)c(CN(C(=O)c3cccnc3)c3ccc(C)c(C)c3)cc2c1,i,107,2,18,i,109
O=C(Nc1ccccc1Cc1ccccc1)c1ccccc1NS(=O)(=O)c1ccc(Cl)s1,i,88,6,-3,25*,86
Cc1ccc2c(c1)c1c(n2CC(O)CNC(C)(C)C)CCCC1 (centres undefined),i,158*,/,15,/,116
Cc1ccc(-n2c(SCC(N)=O)nnc2-c2ccc(S(=O)(=O)N3CCCCC3)cc2)c(C)c1,i,92,1,-6,i,96
O=c1[nH]c(Cc2ccccn2)nc2scc(-c3ccccc3Cl)c12,i,98,-2,5,i,104
O=C(/C=C/c1ccc(Br)cc1)c1ccc(NC2=NCCCS2)cc1,i,126,11,0,i,102
CCN(CC)S(=O)(=O)c1ccc(NC(=O)c2ccccc2N(C)S(C)(=O)=O)cc1,i,94,0,-1,i,97
Cc1ccc(C)c(/C=N/NC(=S)NCCc2ccccc2)c1,i,102,26,-3,100*,104
CCN(CC)c1ccc2c(Cl)c(Br)c(=O)oc2c1,i,-27*,-4,-2,i,90
CCC(=O)c1ccc(OCC(=O)OCC(=O)Nc2ccc(C)c(S(=O)(=O)N3CCCCC3)c2)cc1,i,/,-2,/,/,/
COc1ccc2[nH]c(=O)c(CN(Cc3cccs3)C(=S)Nc3ccccc3)cc2c1,/,-1.0*,2,-1,i,100
Cc1ccc(-c2nn(-c3ccccc3)cc2CO)cc1,i,110,3,11,i,107
Cn1cc(/C=C2\SC(=O)NC2=S)c2ccccc21,-4.6*,89,-2,-5,i,98
Cc1c(C)n(C)c2ccc(C(=O)NCCCN3CCCCC3C)cc12 (centres undefined),i,178*,0,35*,i,108
COc1cccc(/C(C)=N/Nc2ccc(S(=O)(=O)N3CCCCC3)cn2)c1,i,/,2,/,/,/
Cc1ccc(N(CC(=O)Nc2ccccc2C(=O)NCc2ccco2)S(=O)(=O)c2ccccc2)cc1C,i,119,2,29*,i,99
COc1ccc(OCCN2CCN(C(=O)c3ccc(OC)cc3)CC2)cc1,i,91,2,-7,100*,96
O=C(O)CC1=C(O)C(=O)N(c2ccccc2)C1c1ccccc1 (centres undefined),i,/,1,/,i,/
CC(C)CN1CCNC(=O)C1CC(=O)NCCc1cnn(-c2ccccc2)c1 (centres undefined),i,130,-1,16,i,105
COc1ccc(Cl)cc1NC(=O)c1cc(-c2ccccc2O)n[nH]1,i,105,15,-2,i,103
CCC(NS(=O)(=O)c1ccc(OC)cc1)C(=O)O (centres undefined),i,89,0,-4,i,80
O=C(NCc1ccccc1Cl)C1CCC(CNc2nc(=S)[nH]c3ccccc23)CC1 (centres undefined),i,14*,28,-12,i,70
